Records with an inconclusive call do not appear. Where a call stands in place of a potency, no number is given. The source made the active and inactive calls. Calls follow the shape of the dose curve; as a rule, active = well fitted curve in the direction sought with a large enough effect; inconclusive = small, poorly fitted or top-dose-only effect, or another doubt; inactive = no such curve, though single readings can be large; an effect the other way counts as inactive or inconclusive. Where a SMILES comes first, the peptide text is derived from it. The star is where a group is joined. βNA = c1ccc2cc(N*)ccc2c1; Cbz = O=C(OCc1ccccc1)*; PhAc = O=C(Cc1ccccc1)*
Legend:
[1] = Primary fluorescence-based thiol-reactive (MSTI) qHTS assay for identification of artifact compounds. (AID 1845221); settings: MSTI thiol-reactivity probe, 1 h; series mostly up to 53.8 µM; also: nearly all actives have a fitted effect of over 65% in size; also: potency is read from the fitted curve at half-maximal effect
How it was run: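 One-hour, room-temperature, dark incubation of compound with 4 uM MSTI in PBS (pH 7.4, 2% DMSO) precedes a fluorescence read at 525 nm excitation, 598 nm emission; Hill-equation fitting yields concentration-response values.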

[2] = system: Nanoluciferase (engineered Oplophorus gracilirostris luciferase); assay: Primary Nanoluciferase (NLuc) qHTS assay for identification of artifact compounds. (AID 1845222); settings: NLuc-conditioned medium, Nano-Glo luminescence, 5 min; series mostly up to 54.1 µM; also: potency is read from the fitted curve at half-maximal effect
How it was run: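 Using secreted nanoluciferase in S16 culture medium (0.22 um filtered, 1:55 dilution), compounds were preincubated 15 min at RT. Signal was generated with Nano-Glo reagent (1:100) over 5 min.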

[3] = Primary redox qHTS assay for identification of artifact compounds. (AID 1845223); settings: Amplex Red/HRP redox cycling with DTT, fluorescence; series mostly up to 53.8 µM
How it was run: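 Amplex Red (25 uM) and HRP (250 mU/mL) in HBSS, with compounds for 15 min, then 250 uM DTT for 30 min, room temperature, dark. Fluorescence 525/598 nm read; normalized to DMSO and 10 uM DA3003; Hill fit.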

Compound | Potency [1] | Potency [2] | Potency [3]
C=C1CC/C=C(/C(=O)O)CCC2C1CC2(C)C (stereo not drawn) | inactive | inactive | inactive
CC1(C(=O)O)CCCC2(C)C3CCC4CC3(CCC12)CC4(O)CO (stereo not drawn) | inactive | inactive | inactive
C=C1C2(C)CC3C4(C)OC(C5OC56C4=CC(=O)OC6(C)C)C3(C)C13C(=O)OC(C)C3(O)C2=O (stereo not drawn) | inactive | inactive | inactive
CCOc1ccc(-c2nn3ncccc3c2-c2ccc(S(C)(=O)=O)cc2)cc1 | inactive | inactive | inactive
CC1(C)COC(=O)[C@@H]1O[C@@H]1O[C@H](CO)[C@@H](O)[C@H](O)[C@H]1O | inactive | inactive | inactive
CCC1OC(=O)C(C)CC(C)C(=O)/C(C)=C/C(C)C(=O)/C=C/C1(C)O (stereo not drawn) | inactive | inactive | inactive
C=C(CCO)C(=O)OCC1OCC(OC(=O)C(=C)CCO[C@@H]2O[C@H](COC(=O)C(=C)CCO[C@@H]3O[C@H](CO)[C@@H](O)[C@H](O)[C@H]3O)[C@@H](O)[C@H](O)[C@H]2O)C(O)C1O (stereo partly drawn) | inactive | inactive | inactive
Cc1cccc(-c2nn3c(c2-c2ccnc4ccc(C(N)=O)cc24)CCC3)n1 | inactive | inactive | inactive
CC1=CC(=O)[C@]2(O[C@@H]3O[C@@H](C)[C@H](O)[C@@H](O)[C@H]3O)C=CO[C@@H](O[C@@H]3O[C@H](CO)[C@@H](O)[C@H](O)[C@H]3O)[C@H]12 | 5.82 µM (active) | inactive | inactive
C=CC1(C)CC2CCC3C(C)(C(=O)O)CCCC3(C)C2=CC1=O (stereo not drawn) | inactive | inactive | inactive
CC1(C)CC(NC(=O)C(=O)Nc2ccc(Cl)cc2)CC(C)(C)N1 | inactive | inactive | inactive
COc1cc(CCCO)ccc1O[C@@H]1O[C@H](CO)[C@@H](O)[C@H](O)[C@H]1O | 16.5 µM (active) | inactive | inactive
CCC(C)C(=O)O[C@H]1C[C@](C)(O)[C@]23OC(C)(C)[C@H](C[C@H](OC(=O)c4ccccc4)[C@]2(COC(C)=O)[C@H]1OC(=O)C(C)CC)[C@H]3OC(C)=O (stereo partly drawn) | inactive | inactive | inactive
C=C(COC(=O)C(C)C)C1Oc2cc(C(C)=O)ccc2C1OC(=O)C(C)C (stereo not drawn) | inactive | inactive | inactive
Nc1nc2c(nc(Sc3ccc(Cl)cc3)n2[C@@H]2O[C@@H]3COP(=O)(O)O[C@H]3[C@H]2O)c(=O)[nH]1 | inactive | inactive | inactive
O=C(OC[C@H]1O[C@H](O[C@H]2CO[C@H](CO)[C@@H](O)[C@@H]2O)[C@H](O)[C@@H](O)[C@H]1O)c1ccccc1 | inactive | inactive | inactive
C=C1C(=O)O[C@@H]2/C=C(\C)CC/C=C(\C(=O)O[C@@H]3O[C@H](CO)[C@@H](O)[C@H](O)[C@H]3O)CC[C@@H]12 | 4.12 µM (active) | inactive | inactive
CC(C)CC(NC(=O)OCc1ccccc1)C(=O)NC(CC(C)C)C(=O)NC(CCC(=O)O)C(=O)Nc1ccc2ccccc2c1 (stereo not drawn) (Cbz-Leu-Leu-Glu-βNA; configuration not given here) | inactive | inactive | inactive
CC(=O)N[C@H]1[C@H](O[C@H]2CC[C@]3(C)C4CC=C5[C@@H]6CC(C)(C)CC[C@]6(C(=O)O)[C@H](O)C[C@@]5(C)[C@]4(C)CC[C@H]3C2(C)C)O[C@H](CO)[C@@H](O)[C@@H]1O (stereo partly drawn) | inactive | inactive | inactive

Compound | Potency [1] | Potency [2] | Potency [3]
CC1CCC2C(C)(C)C(O)C(O)CC2(C)C12Cc1c(O)cc(CO)c(C=O)c1O2 (stereo not drawn) | inactive | inactive | inactive
C[C@@H]1CC[C@]2(C(=O)O)CC[C@]3(C)C(=CCC4[C@@]5(C)C[C@@H](O)[C@@H](O)C(C)(C)C5CC[C@]43C)C2[C@]1(C)O (stereo partly drawn) | inactive | inactive | inactive
COc1cc2c(cc1O)CC(O)(CO)C(CO)C2c1ccc(OC2OC(CO)C(O)C(O)C2O)c(OC)c1 (stereo not drawn) | 10.3 µM (active) | inactive | inactive
C[C@@H]1C[C@@H](O)[C@@]23CO[C@]2(CO)CCC[C@@H]3[C@@]12C[C@@H](c1ccoc1)OC2=O | inactive | inactive | inactive
C=C1CC2C3(C)C(O)CC(=O)C(C)(C)C3C(O)C(OC(C)=O)C2(C)C2C(=O)OC(C)(C(=O)OC)C(=O)C12C (stereo not drawn) | inactive | inactive | inactive
CN(C)CCC[C@]1(c2ccc(F)cc2)OCc2cc(C#N)ccc21 | inactive | inactive | inactive
CCC(C)(C)C1CCc2c(sc(NC(=O)c3ccc(Br)cc3)c2C#N)C1 (stereo not drawn) | inactive | inactive | inactive
N#CN1CCC[C@@H](n2nc(-c3ccc(Oc4ccc(F)cc4F)cc3)c(C(N)=O)c2N)C1 | inactive | inactive | inactive
C[C@H](O)C(O)(C(=O)OCc1ccccc1NC(=O)CCC(N)C(=O)O)[C@H](C)O (stereo partly drawn) | inactive | inactive | inactive
CC(=O)O[C@H]1[C@H](OC(=O)C(C)C)[C@]2(C)OC3(CC[C@]2(C)[C@H]2CCC[C@]4(CO4)[C@]12C)COC(=O)C3 (stereo partly drawn) | inactive | inactive | inactive
COc1ccc(S(=O)(=O)Nc2nc(-c3cccc([N+](=O)[O-])c3)cs2)cc1OC | 1.19 µM (active) | 9.53 µM (active) | inactive
COC(=O)C1=CO[C@@H](O[C@@H]2O[C@H](CO)[C@@H](O)[C@H](O)[C@H]2O)[C@@H]2C(CO)=CC[C@H]12 | inactive | inactive | inactive
CC(=O)OC1(C)CC(O)C2(O)C=COC(OC3OC(CO)C(O)C(O)C3O)C12 (stereo not drawn) | inactive | inactive | inactive
CC(C)C1NC(=O)CNC(=O)C2CCCN2C(=O)C(Cc2c[nH]c3ccccc23)NC(=O)CNC(=O)C(Cc2ccc(O)cc2)NC(=O)CNC1=O (stereo not drawn) (cyclo(GVGYGWP); configuration not given here) | inactive | inactive | inactive
Cc1occc(=O)c1O[C@@H]1O[C@H](CO)[C@@H](O)[C@H](O)[C@H]1O | inactive | inactive | inactive
CN1CCCC1Cc1c[nH]c2ccc(CCS(=O)(=O)c3ccccc3)cc12 (stereo not drawn) | inactive | inactive | inactive
C[C@@H](CC[C@@H]1[C@@]2(C)CCCC(C)(C)C2CC[C@@]1(C)O)CC(=O)O (stereo partly drawn) | inactive | inactive | inactive
C[C@H]1[C@H](C)CC[C@]2(C(=O)O)CC[C@]3(C)C(=CCC4[C@@]5(C)C[C@@H](O)[C@H](O)C(C)(C)C5CC[C@]43C)[C@H]12 (stereo partly drawn) | inactive | inactive | inactive
CC(C)C(O)(CO)CCO[C@@H]1O[C@H](CO[C@H]2OC[C@](O)(CO)[C@H]2O)[C@@H](O)[C@H](O)[C@H]1O (stereo partly drawn) | inactive | inactive | inactive

Compound | Potency [1] | Potency [2] | Potency [3]
CC(=O)NC1C(OC2CCC3(C)C(CCC4(C)C3CC=C3C5CC(C)(C)CCC5(C(=O)O)C(O)CC34C)C2(C)C)OC(CO)C(O)C1O (stereo not drawn) | inactive | inactive | inactive
CC1=C2CC(=O)C(C)CC/C=C(\C)CC2(O)OC1=O (stereo not drawn) | inactive | inactive | inactive
CC[C@@H](Nc1c(Nc2cccc(C(=O)N(C)C)c2O)c(=O)c1=O)c1ccc(C)o1 | 2.38 µM (active) | inactive | inactive
C=C1CCC2[C@](C)(CO)CCC[C@@]2(C)[C@@H]1CCC1=CCOC1=O (stereo partly drawn) | inactive | inactive | inactive
CC(C)CC(=O)OC[C@@]1(O)C[C@@]23CC[C@H]4[C@@](C)(CCC[C@@]4(C)C(=O)O)[C@@H]2CC[C@@H]1C3 | inactive | inactive | inactive
COc1cc(C(=O)OC[C@H]2O[C@@H](OC(C)(C)C(=O)O)[C@H](O)[C@@H](O)[C@@H]2O)cc(OC)c1O | inactive | inactive | inactive
C=C(C)[C@@H]1CC[C@]2(CO)CC[C@]3(C)[C@H](CC[C@@H]4[C@@]5(C)CC[C@H](O)C(C)(C)[C@@H]5CC[C@]43C)[C@@H]12 | inactive | inactive | inactive
Cc1noc2c1-c1ccccc1C(c1ccc(Cl)cc1)=N[C@H]2CC(N)=O | inactive | inactive | inactive
COC(=O)C1=COC(O[C@@H]2O[C@H](CO)[C@@H](O)[C@H](O)[C@H]2O)[C@@H]2[C@@](C)(O)[C@@H](OC(=O)/C=C/c3ccccc3)C[C@]12O (stereo partly drawn) | 13 µM (active) | inactive | inactive
CC1=C2C(=O)C=C(CO)C2C2OC(=O)C(CS(=O)(=O)O)C2C(OC(=O)Cc2ccc(O)cc2)C1 (stereo not drawn) | 3.67 µM (active) | inactive | inactive
C=C1C(=O)OC2CC(COC(=O)C(C)C)=C(C(C)CCCOC(C)=O)[C@@H](OC(C)=O)C12 (stereo partly drawn) | inactive | inactive | inactive
CCOC(=O)CNC(=O)[C@@H]1CCCN1C(=O)Cc1ccccc1 (PhAc-Pro-Gly-OEt) | inactive | inactive | inactive
CC(=O)OC12CC(C)C(O)C1/C=C(/COC1OC(CO)C(O)C(O)C1O)CCC1C(/C=C(\C)C2=O)C1(C)C (stereo not drawn) | inactive | inactive | inactive
COC(=O)/C=C/c1ccc(O[C@@H]2O[C@H](CO)[C@@H](O)[C@H](O)[C@H]2O)cc1 | inactive | inactive | inactive
O=S(=O)(O)c1ccc(Nc2ncnc3c2ncn3[C@@H]2O[C@H](CO)[C@@H](O)[C@H]2O)cc1 | inactive | inactive | inactive
COc1cc(C)c(C(=O)O[C@@H]2[C@H](O)[C@@H](CO)O[C@H]2n2ccc(=O)[nH]c2=O)c(OC)c1 | inactive | inactive | inactive
CC(=O)OC[C@]12[C@H](OC(C)=O)[C@H](OC(=O)c3ccccc3)[C@@H]3[C@@H](OC(C)=O)[C@]1(OC3(C)C)[C@H](C)C[C@H](OC(=O)c1ccccc1)[C@@H]2OC(=O)c1ccccc1 | inactive | inactive | inactive
COc1ccc(C(=O)NCc2cc(C(C)C)no2)cc1OC1CCN(C)CC1 | inactive | inactive | inactive

From PubChem BioAssay (NCATS)
